Measurements taken from PubChem BioAssay AID2314 (National Center for Advancing Translational Sciences (NCATS), 2010).
Values joined by “and” are separate entries in the source; they are usually repeats but may differ in a detail not shown here. Equal values may be shown once. About 37,000 (12%) of roughly 300,000 compounds were called active. The sample holds actives, similar compounds and a random draw of the others, so the mix is not that of the screen. A number with no mark means an inactive call. No stated cut-off is given here; in the data, active means max response mostly above about 13% (no sharp cut-off); inactive means mostly below about 14%.

experiment: Cycloheximide Counterscreen for Small Molecule Inhibitors of Shiga Toxin; conditions: cell reporter, cycloheximide protein synthesis inhibition counterscreen; active compounds read high; further: read at 38.3 µM for the half of the compounds with a filed dose; 0% is about no effect

For C#C[C@]1(O)CC[C@H]2[C@@H]3CCC4=CC(=O)CC[C@@H]4[C@H]3CC[C@@]21CC, which max response is on record?
Its max response is -12.5% and -2.99% and -5.94%.

With Cc1nc2nc(SCC(=O)c3ccccc3)[nH]c2cc1Br as the molecule, how does the max response read?
Its max response is 1.25%.

With COC(=O)c1ccc(NC(=O)c2ccccc2NS(=O)(=O)c2ccccc2)cc1 as the molecule, how does the max response read?
The max response was 7.47%.

Which max response does the source give for NC(=O)c1c(NC(=O)CSc2nnc(-c3ccco3)n2N)sc2c1CCCC2 here?
Its max response is 5.01%.

Which max response does the source give for CN(C(=O)CSc1nc(C2CC2)nc2ccccc12)c1nc(-c2ccccc2)cs1 here?
Its max response is 4.58%.

With COc1ccc(CNC(=O)C(C)NCc2ccccc2Cl)cc1 (stereo unspecified) as the molecule, how does the max response read?
Its max response is -2.73%.

For O=S(=O)(NCC1OCCc2ccccc21)c1ccccc1 (stereo unspecified), which max response is on record?
Its max response is 1.35%.

Which max response does the source give for O=C(NCCN1CCOCC1)c1ccc2c(c1)N(Cc1ccc(Cl)cc1)CCS2 here?
The max response was -1.99%.

For CN1CCN(CCCCOc2cccc3ccccc23)CC1, which max response is on record?
Its max response is 2.51%.

Which max response does the source give for CC(=NCc1ccco1)c1c(C(F)(F)F)[nH]n(-c2nc3ccccc3s2)c1=O here?
The max response was 48.5% (active).

With Brc1ccc2nc(N3CCCC3)sc2c1 as the molecule, how does the max response read?
The max response was 38.8% (active).

Which max response does the source give for Oc1ccccc1C1=NN(c2ccccc2)C(c2ccccc2)C1 (stereo unspecified) here?
Its max response is 49.1% (active).

Which max response does the source give for COc1ccccc1C(=O)N/C(=C/c1ccco1)C(=O)Nc1ccc(C(=O)O)cc1 here?
Its max response is -3.58%.

With CC(C)C[C@H](NC(=O)C1CCC(CNC(=O)[C@@H]2CCCN2C(=O)OC(C)(C)C)CC1)C(=O)O (stereo partly specified) as the molecule, how does the max response read?
The max response was 0.405%.

For Cc1ccc(CNC(=O)Cn2cnc(S(=O)(=O)N3CCCCC3)c2)o1, which max response is on record?
The max response was 6.21%.

With O=C(c1ccco1)N1CCN(Cc2cccc(C(F)(F)F)c2)CC1 as the molecule, how does the max response read?
The max response was -3.76%.

For COc1ccc(CCNC(=O)CSc2nnc(CNC(=O)c3cccs3)o2)cc1OC, which max response is on record?
Its max response is -3.82%.

With CC(C)c1nnc(NC(=O)COC(=O)/C=C/c2ccc([N+](=O)[O-])cc2)s1 as the molecule, how does the max response read?
Its max response is -2.23%.

With COc1ccc(NC(=O)Cn2c(-c3ccc(OC)cc3)cn(-c3ccc(C)cc3)c2=O)cc1 as the molecule, how does the max response read?
The max response was 27.2% (active).

With CCN1C(=NCc2ccc(OC)cc2)N[C@@H](CCc2ccccc2)[C@H](C(=O)NCc2ccc(OC)cc2)[C@H]1C as the molecule, how does the max response read?
Its max response is -3.38% and 1.66%.

For CC(Sc1nnc(-c2ccccc2F)n1C1CC1)C(N)=O (stereo unspecified), which max response is on record?
Its max response is -2.7%.

For COc1ccc(/C=C/c2c(-c3cccc(C)c3)oc3ccc(-c4ccc5c(c4)OCO5)cc23)cc1, which max response is on record?
Its max response is -3.1%.

With O=C(O)C1CCC(CNS(=O)(=O)c2ccc(Br)cc2)CC1 (stereo unspecified) as the molecule, how does the max response read?
Its max response is -3.43%.

With CC(=O)c1ccc(N2CCN(CC(O)c3ccccc3)CC2)cc1 (stereo unspecified) as the molecule, how does the max response read?
The max response was 5.47%.

With O=C(Oc1ccc(Br)cc1C(=S)N1CCOCC1)c1cccc([N+](=O)[O-])c1 as the molecule, how does the max response read?
The max response was -2.16%.

For CC1CN(C(=O)CCC(=O)NCCCN2CCC(Cc3ccccc3)CC2)c2cc(Cl)ccc2O1 (stereo unspecified), which max response is on record?
Its max response is -3.45%.

Which max response does the source give for Cc1ccc(N(CC(=O)Nc2cccc(N(C)S(C)(=O)=O)c2)S(C)(=O)=O)cc1 here?
The max response was -1.08%.

With CC(C)(C)C(=O)Nc1ccc(C(=O)N/N=C/c2ccccc2OC(=O)c2ccc(Cl)cc2Cl)cc1 as the molecule, how does the max response read?
The max response was 3.79%.

Which max response does the source give for Cn1cc(CCC(=O)NC2CC2)c2ccccc21 here?
The max response was -2.88%.

With CC(=O)Nc1ccc(NC(=O)CN2CCCC(C)C2)c(Cl)c1 (stereo unspecified) as the molecule, how does the max response read?
The max response was 22.7% (active).

With O=C(NC(=S)Nc1ccc(NC(=O)c2cccs2)cc1)c1ccc([N+](=O)[O-])cc1 as the molecule, how does the max response read?
The max response was 0.608%.

Which max response does the source give for N/C(Cc1ccc([N+](=O)[O-])cc1)=N\OC(=O)COc1ccc2ccccc2c1 here?
The max response was -3.82%.

Which max response does the source give for CCn1c(SCC(=O)Nc2ccc(Br)cc2)nc2sc3c(c2c1=O)CCN(C)C3 here?
Its max response is 9.46%.

With CC(=O)Nc1ccc(-c2csc(NC=C3C(=O)OC(C)(C)OC3=O)n2)cc1 as the molecule, how does the max response read?
Its max response is 19.8%.

For CN(C)CCCN(C(=O)c1ccc(S(=O)(=O)N2CCCc3ccccc32)cc1)c1nc2ccc(F)cc2s1, which max response is on record?
Its max response is 0.524%.

With COc1ccc(S(=O)(=O)N2CCN(c3ccc(F)cc3)CC2)cc1-c1noc(C)n1 as the molecule, how does the max response read?
Its max response is 10.5%.

With Cc1cc(NC(=O)CN2CCC(O)(c3cccc(F)c3)CC2)no1 as the molecule, how does the max response read?
Its max response is 4.43%.

With C[C@H]1CCC[C@@]2(C)CCCC[C@]12O as the molecule, how does the max response read?
The max response was 12.1%.

Which max response does the source give for Cc1cc(O)c(C2(O)C(=O)Nc3ccccc32)cc1C (stereo unspecified) here?
The max response was -3.78%.

For CC(c1nnc(SCC(=O)Nc2sccc2C#N)n1-c1ccc(Cl)cc1)N(C)C (stereo unspecified), which max response is on record?
Its max response is -5.17%.

For CCOC(=O)CN(C)Cc1c[nH]c2ccccc12, which max response is on record?
Its max response is 0.657%.

Which max response does the source give for COc1ccc(C(=O)Oc2cc(/C=N/NS(=O)(=O)c3ccc(C)cc3)ccc2OC)cc1 here?
The max response was 1.6%.

With Cc1ccc(-c2cc(C(=O)N/N=C/C=C/c3ccco3)c3ccccc3n2)cc1C as the molecule, how does the max response read?
The max response was 26.2%.

For COc1cccc(N(CC(=O)Nc2cccc(N(C)S(C)(=O)=O)c2)S(C)(=O)=O)c1, which max response is on record?
Its max response is -2.16%.

Which max response does the source give for CCc1ccc(-c2cc(C(=O)NCc3ccco3)c3ccccc3n2)s1 here?
The max response was 14.1%.

Which max response does the source give for Cc1ccc(CC2CC(=O)N(c3ccc4c(c3)OCCO4)C2=O)cc1 (stereo unspecified) here?
Its max response is 21.2%.

With Cc1ccc(S(=O)(=O)C2(S(=O)(=O)c3ccc(C)cc3)CCCC2)cc1 as the molecule, how does the max response read?
Its max response is -2.93%.

Which max response does the source give for O=C(N/N=C/c1ccccn1)C12CC3CC(CC(C3)C1)C2 here?
The max response was 14.7% (active).

Which max response does the source give for COc1ccc(N=C(C)c2sc3ccccc3c2O)cc1 here?
The max response was 43.2% (active).

For Cc1cc(C)c2c(Cn3ccnc3)cc(=O)oc2c1, which max response is on record?
Its max response is -3.34%.

Which max response does the source give for O=C(NCCCN1CCOCC1)c1ccccc1NS(=O)(=O)c1ccc(F)cc1 here?
The max response was 16.7% (active).

With Cc1cc(C)nc(NS(=O)(=O)c2ccc(N/C=C\C(=O)c3cccs3)cc2)n1 as the molecule, how does the max response read?
The max response was 36.2% (active).

Which max response does the source give for Cn1nccc1C(=O)NC1CCCc2c1cnn2-c1ccccc1F (stereo unspecified) here?
The max response was -0.344%.

For N#C/C=C/N1CCN(Cc2ccc3c(c2)OCO3)CC1, which max response is on record?
The max response was -4.02%.

For O=C(NCc1ccccc1)C1=C[C@@H](c2ccc(C(F)(F)F)cc2)C[C@@H](OCc2ccc(CO)cc2)O1, which max response is on record?
Its max response is 6.43%.

With O=C(Nc1ccc(C(=O)N2CCCCC2)cc1)c1cccc([N+](=O)[O-])c1 as the molecule, how does the max response read?
Its max response is -4.06%.

For Cc1ccc(-n2c(C)cc(C(=O)CSc3nnc4ccccn34)c2C)cc1, which max response is on record?
The max response was 39.3% (active).

Which max response does the source give for CCOc1ccc(CN2CCN(Cc3c[nH]c4ccccc34)CC2)cc1 here?
Its max response is -0.16%.

With COCCCC1CCN(C(=O)C2CCC(=O)N(C3CCCCCC3)C2)CC1 (stereo unspecified) as the molecule, how does the max response read?
The max response was -2.1%.

For CCCc1nnc(NC(=O)CCC(=O)NC2CC2)s1, which max response is on record?
The max response was -2.75%.

For COc1ccccc1NC(=O)CSc1nc2sc3c(c2c(=O)n1-c1ccccc1)CCN(C)C3, which max response is on record?
The max response was 33.2% (active).

With CC(C)NC(=S)NN=C1CCCCCCCCCCC1 as the molecule, how does the max response read?
Its max response is 16.4%.

For O=C(COc1ccc2ccccc2c1)N1CCN(C(=O)c2cccs2)CC1, which max response is on record?
The max response was -3.04%.

Which max response does the source give for CCn1ccnc1CN(C)C(=O)c1cc(COc2ccc(-n3cncn3)cc2)on1 here?
Its max response is -1.13%.

With CCCC(C)NC(=O)C1CCN(C(=O)C2CC(=O)N(c3ccc(C)cc3)C2)CC1 (stereo unspecified) as the molecule, how does the max response read?
The max response was -4.68%.

Which max response does the source give for CCOc1cc(/C=N/NC(=O)c2cc(-c3ccccc3)nc3ccccc23)ccc1O here?
Its max response is 17.7% (active).

For CC(C)(C)C1C/C(=C/c2ccco2)C(=O)/C(=C/c2ccco2)C1 (stereo unspecified), which max response is on record?
Its max response is 46.9% (active).

Which max response does the source give for Cc1ccc(C(=O)Nc2ccc(NC(=O)c3cccs3)cc2)c(C)c1 here?
The max response was 3.31%.

For CCn1c(SCC(=O)Nc2nc(C)cs2)nnc1C(C)NC(=O)c1ccccc1 (stereo unspecified), which max response is on record?
The max response was 1.33%.

With CC(C)(C)c1cc(P(=O)(c2ccccc2)c2ccccc2)ccc1O as the molecule, how does the max response read?
Its max response is 0.647%.

Which max response does the source give for Cc1ccc(NNC(=O)C2CCC2)cc1C here?
The max response was -2.16%.

With COc1ccc(S(=O)(=O)Nc2ccccc2C(=O)N2CCCC2)cc1C as the molecule, how does the max response read?
The max response was -0.906%.

Which max response does the source give for O=C(NCCSc1ccccc1)c1ccco1 here?
The max response was 81.7% (active).

Which max response does the source give for CC(C)c1ccc(/C=C2\NC(=O)NC2=O)cc1 here?
The max response was 18.8% (active).

For O=C(Nc1ccncc1)c1ccc(Cl)c([N+](=O)[O-])c1, which max response is on record?
The max response was -2.17%.

For O=C(CSc1nc2nccnc2c(=O)n1Cc1cccs1)Nc1ccccc1F, which max response is on record?
Its max response is 18.8%.

For O=C(Nc1cccnc1)c1cc([N+](=O)[O-])ccc1Cl, which max response is on record?
The max response was -2.56%.

For O=C1CCC(CCC(=O)N2CCCC(C(=O)c3ccc(Cl)cc3)C2)=NN1 (stereo unspecified), which max response is on record?
The max response was 8.2%.

Which max response does the source give for COc1ccc(NC(=O)CCC(=O)Nc2cc(OC)c(NC(=O)c3ccco3)cc2OC)c(OC)c1 here?
Its max response is -4.97%.

With Nc1ccc2nn(-c3ccc(Cl)cc3)nc2c1 as the molecule, how does the max response read?
Its max response is 39.4% (active).

With CC(=O)c1ccc2c(c1)c1ccccc1n2CC(C)C as the molecule, how does the max response read?
Its max response is 3.09%.

Which max response does the source give for Cc1ccccc1OCCOc1ccc([N+](=O)[O-])cc1/C=N/n1cnnc1 here?
Its max response is -2.75%.

Which max response does the source give for N#C/C(=C/c1ccc(N2CCCCC2)o1)C(=O)NCCc1c[nH]c2ccccc12 here?
The max response was -3.38%.

Which max response does the source give for Cc1cc(N=Nc2ccc3ccccc3c2)ccc1O here?
Its max response is 46.6% (active).

Which max response does the source give for COc1ccc2c(c1)C(c1cccs1)=NNC(c1cccnc1)=N2 here?
The max response was 18.1%.

Which max response does the source give for CN(c1ccccc1)c1nc(N)c([N+](=O)[O-])c(NCc2ccco2)n1 here?
The max response was 1.96%.

Which max response does the source give for CCc1c(C)nc2c(OC)cccc2c1Cl here?
Its max response is 10.5% (active).

Which max response does the source give for COc1ccc(N2C(=O)NC(NS(=O)(=O)c3ccc(Cl)cc3)(C(F)(F)F)C2=O)cc1 (stereo unspecified) here?
The max response was -5.1%.

For COc1ccc(C2NC(=O)c3ccccc3N2)cc1 (stereo unspecified), which max response is on record?
Its max response is 19.8% (active).

With COc1ccc(N(C(=O)CNC(=O)c2ccco2)C(C(=O)NCC2CCCO2)c2ccccc2)cc1Cl (stereo unspecified) as the molecule, how does the max response read?
The max response was -3.36%.

With Cc1cnc(C(=O)N2CCCC(N3CCN(c4ccccc4F)CC3)C2)cn1 (stereo unspecified) as the molecule, how does the max response read?
The max response was 7.17%.

Which max response does the source give for O=C(COC(=O)/C=C/c1cn(-c2ccccc2)nc1-c1cccnc1)Nc1ccc(Cl)cc1Cl here?
Its max response is 3.3%.

For COC(=O)CCNc1ccc2c(c1)OCCO2, which max response is on record?
The max response was 48.2% (active).

With O=C(O)c1ccccc1CSc1nc2ccccc2s1 as the molecule, how does the max response read?
The max response was 34% (active).

Which max response does the source give for Cc1ncn2cc(-c3ccc(Cl)cc3Cl)[nH]c(=O)c12 here?
Its max response is 8.02%.

Which max response does the source give for Oc1ccccc1CN1CCN(C(c2ccccc2)c2ccccc2)CC1 here?
The max response was 2.23%.
